Active and inactive are the calls of the source. The rule behind the calls is not given here.

This test can be described thus: Biochemical counterscreen for C difficile toxins, absence of UDPG, inhibitor dose response (AID 720650). The following applies: series mostly up to 19.5 µM.
As to `CN(C)c1ccc(/C=C/c2cccc[n+]2[O-])cc1`, the AC50 entry is “inactive”. The same measure for `CC1(C)Cc2c(sc3ncn4c(=S)[nH]nc4c23)CO1`: 13.9 µM (active); for `Cn1cc(C(CO)Cc2ccccc2)c2ccccc21` (stereo not drawn): > 39 µM (inactive); for `Cc1cccc(-c2n[nH]c(=S)n2/N=C/C=C/c2ccco2)c1`: “inactive”.

In the case of `COc1ccc(/C=C2\CCC(C3CCCC3)C2=O)cc1` (stereo not drawn), the AC50 entry is “inactive”.

Take `COc1cc(/C=C/C(=O)OCC(=O)c2ccc[nH]2)ccc1O`: the AC50 result is “inactive”. The value for `CCC(=O)Nc1ccc2c(c1)OC[C@@H](C)N(C(=O)NC(C)C)C[C@H](C)[C@H](OC)CN(C)C2=O` was “inactive”; that for `COc1ccc(C(=O)NC(C(=O)NCc2ccccc2OC)C(C)C)cc1` (stereo not drawn) was “inactive”. The value for `Cc1cc(O)ccc1N=Cc1c(C(F)(F)F)[nH][nH]c1=O` was 10.9 µM (active); that for `CCCCc1[nH]c(=O)c(C#N)c2c1CCCC2` was “inactive”; that for `CC1CCN(CCCn2c(=S)[nH]c3c(sc4ccccc43)c2=O)CC1` was > 39 µM (inactive). `CCCS(=O)(=O)NC(=O)C1(C)CCN(C(=O)c2ccco2)C1` (stereo not drawn): the AC50 entry is “inactive”. The value for `CC(=O)Nc1ccc(OC(=O)Oc2ccc(NC(C)=O)cc2)cc1` was > 39 µM (inactive). The same measure for `O=S(=O)(NC1CCCCCCC1)c1ccc(F)cc1`: “inactive”. For `CCCNC(=O)N1CC[C@@H]2[C@@H](CO)N(C)c3ccc(-c4ccc(F)cc4)cc3[C@@H]21`, the AC50 was 4.27 µM (active). The same measure for `CCOC(=O)c1c(C)[nH]c(C)c1C(=O)COC(=O)/C=C/c1ccco1`: > 39 µM (inactive); for `COc1cccc(C(CNc2ccc(S(=O)(=O)N3CCN(C)CC3)cc2[N+](=O)[O-])N(C)C)c1` (stereo not drawn): “inactive”. The same measure for `CN(c1ccc(O)cc1)c1nc(-c2cccnc2)cs1`: “inactive”. On to `CC(C)Cc1[nH]c(=O)c(C#N)c2c1CCCC2`, for which the AC50 entry was “inactive”. The same measure for `COc1cccc2sc(NNC(=O)C3COc4ccccc4O3)nc12` (stereo not drawn): 0.972 µM (active); for `O=C(O)c1cc(S(=O)(=O)Nc2ccc3cn[nH]c3c2)ccc1Cl`: “inactive”. The same measure for `O=[N+]([O-])c1ccc(S(=O)(=O)Nc2nc(-c3ccccc3)cs2)cc1`: “inactive”; for `COc1ccc(C(CNC(=O)c2oc3ccc(OC)cc3c2C)N2CCCC2)cc1` (stereo not drawn): > 39 µM (inactive). The value for `Oc1ccccc1-c1cnc2cccnn12` was > 39 µM (inactive); that for `CC(=O)c1cccc(OCC(=O)c2cc(C)n(-c3cc(C)on3)c2C)c1` was 12 µM (active). On to `CCc1ccc(Nc2n[n+](-c3ccccc3)c(-c3ccc(OC)c(Br)c3)s2)cc1`, for which the AC50 entry is “inactive”.

Consider `Cc1cccc(/C=C/c2onc(C)c2S(=O)(=O)N2CCC(C(=O)N3CCCCC3)CC2)c1`, for which the AC50 entry is “inactive”. The value for `CC(=O)Oc1ccc(/C=N/NC(=O)CCSc2ccccc2)cc1` was “inactive”; that for `O=C(c1ccccc1F)N1CCN(c2ccc([N+](=O)[O-])c3cccnc23)CC1` was “inactive”; that for `CCOC(=O)c1[nH]nc(-c2cc(CC)c(O)cc2O)c1-c1cscn1` was “inactive”. Turning to `COc1ccc(/C=C(/C#N)C(=O)Nc2ccc(O)cc2)cc1C(=O)O`, the AC50 was 12.2 µM (active). Turning to `O=C(Nc1ccc(N2CCOCC2)c(Cl)c1)c1ccc2c(c1)OCCO2`, the AC50 result is “inactive”. The value for `CCCNC(=O)C1CC(=O)N(c2ccc(OCC)cc2)C1` (stereo not drawn) was “inactive”; that for `O=C(C[C@@H]1C[C@H]2c3cc(NC(=O)Nc4ccccc4)ccc3O[C@H]2[C@H](CO)O1)NCc1ccccc1` was “inactive”; that for `CCOC(=O)c1nnn(-c2nonc2N)c1-c1ccccc1Cl` was “inactive”. The value for `CC(Sc1nc(N)cc(=O)[nH]1)C(=O)NCC(=O)Nc1ccc(F)c(F)c1F` (stereo not drawn) was “inactive”; that for `O=C1/C(=C/c2cccnc2)SC(=NCc2ccccc2)N1Cc1ccccc1` was “inactive”. On to `Cc1cc(C)c(S(=O)(=O)N2CCCCC2C(=O)O)c(C)c1` (stereo not drawn), for which the AC50 result is “inactive”.

For the origin of these results see PubChem BioAssay AID720650 (Broad Institute, 2013).
